Screening data as filed in PubChem BioAssay.
ELG1 DNA repair: inhibitors of ELG1-dependent DNA repair in HEK293T cells | actives 2.3% (n = 330,000) | AID 504467 | HEK293T ELG1-luciferase reporter, luminescence, 16 h; DNA damage induced by 5-fluorouridine | Potency, µM (highest dose often 46.1 µM), hits mostly inhibitors; also: nearly all actives have a fitted effect of over 55% in size
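DMSO vehicle served as the neutral condition. Each well held 2,000 cells given 5-fluorouridine plus compound; after 16 hr at 37 °C/5% CO2, ONE-Glo was added and luciferase measured 30 min later.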
IL1B secr inh: inflammasome signaling inhibition, IL-1 beta readout; THP-1 LPS/ATP IL-1B secretion, AlphaLISA, 16 h; active compounds read low; activity change, % at 57.5 µM; actives 4.7% (n = 360,000); AID 743279; in the data active = activity change below about -50%; inconclusive = mostly about -30% to -49%
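Secreted IL-1B measured by AlphaLISA bead assay after 16 h compound exposure of THP-1 cells; compounds (final up to 57.5 uM) added 1 h before LPS (250 ng/mL) and ATP (1.25 mM) stimulation; lower signal means less secretion.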
RORgamma inh: inhibitors of mouse ROR gamma transcriptional activity; actives 5.4% (n = 310,000); Potency, µM (titrated, usually from 53.6 µM), hits mostly inhibitors; AID 2551; P51450; Drosophila S2 Gal4-RORgamma UAS-luciferase reporter, 20 h; also: nearly all actives have a fitted effect of over 60% in size
Target sequence (P51450 whole entry, looked up, the tested form may be a part): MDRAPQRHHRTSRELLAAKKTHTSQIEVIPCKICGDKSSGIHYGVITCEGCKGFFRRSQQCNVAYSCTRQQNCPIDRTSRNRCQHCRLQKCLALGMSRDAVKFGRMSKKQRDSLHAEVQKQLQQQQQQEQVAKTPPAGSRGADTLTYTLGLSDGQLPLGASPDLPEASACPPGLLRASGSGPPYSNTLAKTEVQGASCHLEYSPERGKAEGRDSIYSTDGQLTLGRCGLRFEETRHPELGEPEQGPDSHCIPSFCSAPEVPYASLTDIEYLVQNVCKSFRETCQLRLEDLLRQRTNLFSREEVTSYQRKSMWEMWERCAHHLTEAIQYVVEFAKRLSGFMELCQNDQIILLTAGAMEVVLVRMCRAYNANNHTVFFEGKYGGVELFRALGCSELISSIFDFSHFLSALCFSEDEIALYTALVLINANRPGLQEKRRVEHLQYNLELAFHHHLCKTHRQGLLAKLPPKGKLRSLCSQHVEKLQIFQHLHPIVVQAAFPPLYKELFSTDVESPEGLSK
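Drosophila Schneider cells stably carrying a metallothionein-driven Gal4 DBD–ROR gamma fusion and a UAS-Photinus luciferase reporter were exposed to compound for 1 hr, then induced with copper sulfate (700 uM final) for 20 hr at ambient temperature before luminescence reading.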
TDP1 cell noCPT: qHTS for Inhibitors of human tyrosyl-DNA phosphodiesterase 1 (TDP1): qHTS in cells in absence of CPT. DT40 Tdp1-/- hTDP1 cells, no CPT, ATP luminescence, 48 h. Potency, µM (series often up to 46.2 µM), hits mostly inhibitors. actives 15% (n = 420,000); also: nearly all actives have a fitted effect of over 55% in size
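Compound effects on proliferation are scored in DT40 Tdp1-/-;hTDP1 cells in the absence of CPT. ATP levels (CellTiter-Glo luminescence) are recorded after a ≥48 hr, 37 °C incubation.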
VP16 counter: Gal4-VP16 reporter inhibition counter-screen; Drosophila S2 Gal4-VP16 UAS-luciferase, luminescence, 20 h; Potency, µM (titrated, usually from 53.6 µM), hits mostly inhibitors; actives 3.5% (n = 310,000); AID 2546;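 also: Gal4-VP16 expression switched on by copper sulfate through the metallothionein promoter; nearly all actives have a fitted effect of over 50% in size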
DT40 TDP1 CPT: DT40-hTDP1 cell growth loss with CPT. chicken DT40 Tdp1-/-;hTDP1 cells + 20 nM CPT, ATP luminescence, 48 h. Potency, µM (highest dose often 46.2 µM), actives largely listed as inhibitors. actives 12% (n = 420,000). AID 686979; also: nearly all actives have a fitted effect of over 55% in size
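Chicken DT40 Tdp1-/- cells stably complemented with human TDP1 were seeded at 400 cells/well in medium containing 20 nM camptothecin, exposed to pin-transferred compounds, and grown at 37 °C for at least 48 hr. Viability was read as ATP luminescence.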
Each line names hits and unclear results; the compound was inactive in the other large screens. An excerpt weighted towards active compounds, which were near 21% of everything screened. Unless noted, calls follow the shape of the dose curve; as a rule, active = well fitted curve in the direction sought with a large enough effect; inconclusive = small, poorly fitted or top-dose-only effect, or another doubt; inactive = no such curve, though single readings can be large; an effect the other way counts as inactive or inconclusive.

CC1(C(=O)NS(=O)(=O)C2CC2)CCN(C(=O)c2cccc(Cl)c2)C1 (stereo not given)	none (no result: ELG1 DNA repair, RORgamma inh, VP16 counter)
COc1ccc(-c2nc3c(c(=O)[nH]c(=O)n3Cc3ccccc3)n2CCO)cc1	none
COc1cc(C(=O)N/N=C/c2ccsc2C)cc(OC)c1OC	RORgamma inh 13µM, TDP1 cell noCPT 0.65µM, VP16 counter inconclusive, DT40 TDP1 CPT 1.2µM
COc1ccccc1NC(=S)N(Cc1ccco1)Cc1cc2cccc(C)c2[nH]c1=O	ELG1 DNA repair 16µM, TDP1 cell noCPT inconclusive, DT40 TDP1 CPT inconclusive
Cc1ccnc(NC(c2ccccc2)c2ccc3cccnc3c2O)c1 (stereo not given)	TDP1 cell noCPT 20.6µM, DT40 TDP1 CPT inconclusive (no result: ELG1 DNA repair, RORgamma inh, VP16 counter)
O=S1(=O)CCOCCCN1Cc1cccc(C(F)(F)F)c1	none
O=C(C[n+]1ccccc1)N/N=C/c1ccc(Cl)cc1	none (no result: RORgamma inh, VP16 counter)
COc1cc(NC(=O)c2cc(C)on2)cc(C(=O)Nc2cccc(C(F)(F)F)c2)c1	TDP1 cell noCPT inconclusive, DT40 TDP1 CPT inconclusive
CC1Cc2nc(SCC(=O)NCC3CCCO3)n(C)c(=O)c2S1 (stereo not given)	none
CCCCC[C@H](O)/C=C/C=C\CCCCCCCC(=O)O	TDP1 cell noCPT inconclusive, DT40 TDP1 CPT inconclusive (no result: ELG1 DNA repair, IL1B secr inh)
COc1ccc(-c2oc3c(c2C#CCCCCO)C(OCCO)CC3)cc1 (stereo not given)	TDP1 cell noCPT inconclusive, DT40 TDP1 CPT inconclusive (no result: ELG1 DNA repair, RORgamma inh, VP16 counter)
COc1ccc(NC2=NC(=S)N(c3ccccc3C)C23CCCCC3)cc1	RORgamma inh 7.1µM, TDP1 cell noCPT 26µM, VP16 counter inconclusive, DT40 TDP1 CPT 23µM
Cc1cc(NCCOCCO)n2ncc(-c3ccc(Cl)cc3)c2n1	ELG1 DNA repair inconclusive
Cc1cc(S(=O)(=O)Nc2ccc3oc4c(c3c2)CCCC4)ccc1Cl	TDP1 cell noCPT 23µM, DT40 TDP1 CPT 21µM (no result: ELG1 DNA repair, IL1B secr inh, RORgamma inh, VP16 counter)
Cc1ccc(-n2cc(CNCCc3ncc(C)[nH]3)c(-c3ccc(F)cc3)n2)cc1	IL1B secr inh -82, TDP1 cell noCPT inconclusive, VP16 counter inconclusive, DT40 TDP1 CPT 16µM
CCN(CC)CCn1c(NC(=O)c2ccc(Cl)cc2)nc2ccccc21	ELG1 DNA repair inconclusive, RORgamma inh 2µM, TDP1 cell noCPT inconclusive, VP16 counter 2.5µM, DT40 TDP1 CPT inconclusive
COC(=O)CCC(=O)Nc1ccc2oc3c(c2c1)CCCC3	none
CC(C)CCOc1ccc(Oc2nc(N(C)C)nc(N(C)C)n2)nn1	TDP1 cell noCPT inconclusive, DT40 TDP1 CPT 18µM (no result: ELG1 DNA repair, IL1B secr inh, RORgamma inh, VP16 counter)
Cc1ccc(Cl)cc1N1CCN(C(=O)c2ccccc2SCC(=O)N2CCCC2)CC1	TDP1 cell noCPT 8.2µM, DT40 TDP1 CPT 21µM (no result: RORgamma inh, VP16 counter)
CC(C)(C)N1C(=O)[C@H]2[C@H]3[C@H](O)[C@H](O)C/C(=N/OCc4ccccc4)[C@H]3CC[C@@H]2C1=O	none (no result: ELG1 DNA repair, IL1B secr inh, TDP1 cell noCPT, DT40 TDP1 CPT)
Cc1ccc(S(=O)(=O)Cc2ccc(C(=O)N3CCN(c4ccccn4)CC3)o2)cc1	ELG1 DNA repair inconclusive, TDP1 cell noCPT inconclusive, DT40 TDP1 CPT 12µM
Cc1ccoc1C(=O)N1CCCC(CCC(=O)N2CCN(c3ccccn3)CC2)C1 (stereo not given)	ELG1 DNA repair 21µM, TDP1 cell noCPT 23µM, DT40 TDP1 CPT inconclusive
Cc1ccc(S(=O)(=O)c2cn(CC(=O)Nc3ccccc3C)c3cc4c(cc3c2=O)OCO4)cc1	none (no result: ELG1 DNA repair, IL1B secr inh, RORgamma inh, VP16 counter)
CCN1CCN(c2c(Cl)cccc2NC(=O)c2ccco2)CC1	IL1B secr inh -68, TDP1 cell noCPT inconclusive
Cc1ccc(C(=O)N(CCc2ccccc2)Cc2ccccc2)cc1S(=O)(=O)N1CCOCC1	TDP1 cell noCPT 23µM, DT40 TDP1 CPT 15µM (no result: ELG1 DNA repair, RORgamma inh, VP16 counter)
Cc1ccccc1-c1nnc(SCC(=O)N(C)C2CCCCC2)o1	DT40 TDP1 CPT inconclusive (no result: ELG1 DNA repair, IL1B secr inh, RORgamma inh, VP16 counter)
